Data: the supplement of paper PMC10105736
Unmarked numbers belong to inactive results.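 The calls were made as follows: active = MAPPIT score above the 99th percentile of random reference set scores in the same batch; inactive = at or below it.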

Experiments:
Experiment in all cases: MAPPIT interaction score (arbitrary units); higher = stronger binary interaction signal, active = hit call of the paper
CG15482 = conditions: MAPPIT configuration: N-N; pair source set: screen_1
CG33096 = conditions: MAPPIT configuration: N-N; pair source set: Finley_Y2H
CG1532 = conditions: MAPPIT configuration: N-N; pair source set: Finley_Y2H
CG7560 = conditions: MAPPIT configuration: N-N; pair source set: Finley_Y2H
CG15369 = conditions: MAPPIT configuration: N-N; pair source set: Finley_Y2H
CG32548 = conditions: MAPPIT configuration: N-N; pair source set: Finley_Y2H
CG15347 = conditions: MAPPIT configuration: N-C; pair source set: screen_3
CG15449 = conditions: MAPPIT configuration: N-N; pair source set: Finley_Y2H
CG5946 = conditions: MAPPIT configuration: N-N; pair source set: Finley_Y2H
PHDP = conditions: MAPPIT configuration: N-N; pair source set: Finley_Y2H
Prim2 = conditions: MAPPIT configuration: N-N; pair source set: Finley_Y2H
CG15443 = conditions: MAPPIT configuration: N-N; pair source set: Curagen_low_conf
Gs1 = conditions: MAPPIT configuration: N-N; pair source set: DPIM
Mpp6 = conditions: MAPPIT configuration: N-N; pair source set: DPIM
CG15514 = conditions: MAPPIT configuration: N-N
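Also: HEK293T cells with Epo stimulation, STAT-responsive firefly luciferase reporter, fold induction versus unstimulated cells divided by the larger fold induction of two negative controls lacking either bait or prey.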

B1: trbd (protein)
chain: MCDTKDDAQKWKCETCTYENYPSSLKCTMCQASKPLLNEDIFRLSPAQESCTVAEEAAAVEVAVMSPTPSSTCYSLQPQSQARQSNVADSEKWPCKVCTYLNWPRSLRCVQCCTKRGGEAIERGKKDMDNEADGDRAGEALQALRISGSEENLANKPVQLIGATASHRLSLSRGIDDATHLNNLANASHNQSQSQHRQPVLQQQMQLQLQPQQQRESSSSAAVPPQQQKQCYVSKWACNSCTYENWPRSIKCSMCGKTREREISGSQNDLHASSSLNSQEENQQQLQQPNVDTVSVNNSFNKKHIYQLGSSETINNCDTLQERQERRQRQIRRQVDWQWLNACLGVVENNYSAVEAYLSCGGNPARSLTSTEIAALNRNSAFDVGHTLIHLAIRFHREEMLPMLLDQISGSGPGIKRVPSYVAPDLAADIRRHFANTLRLRKSGLPCHYVQKHATFALPAEIEELPIPIQEQLYDELLDRDAQKQLETPPPALNWSLEITARLSSRMFVLWNRSAGDCLLDSAMQATWGVFDRDNILRRALADTLHQCGHVFFTRWKEYEMLQASMLHFTLEDSQFEEDWSTLLSLAGQPGSSLEQLHIFALAHILRRPIIVYGVKYVKSFRGEDIGYARFEGVYLPLFWDQNFCTKSPIALGYTRGHFSALVPMEPFTRIDGRRDDVEDVTYLPLMDCELKLLPIHFLTQSEVGNEESMMRQWLDVCVTDGGLLVAQQKLSKRPLLVAQMLEEWLNHYRRIAQVITAPFIRRPQITHYSSDGDSDEE
Work on B1 yielded an MAPPIT interaction score (CG15482) of -0.138 and an MAPPIT interaction score (CG33096) of 0.0624.

B2: sel (protein)
chain: MLTKALILFGLLALAQGYSFTSREVKCHVCKAVVTELEEAIAKEDPHKMADVSGFRLDAQGNSISKKVRLVKSEMFLTELMEKICEKMDDYLKATYKSNGKFTLLKMIINGQMNPDSSLVDFVQDGDLNKSLGHFCNEVLEDNDEIFVKAFQAEELGNDLDIKICSEQASYCDESPVQEEYDFDGKEEL
B2 was tested, and the MAPPIT interaction score (CG1532) was -0.121 and the MAPPIT interaction score (CG7560) was 0.327.

B3: Gel (protein)
chain: MDASGAATMAVLSSLLVFLALSSSLCSAGTLNARPAFPVQSGEIQPSGQNSKQAARRVMHPSFANAGRTPGLEIWRIENFEPVIYPKTNYGKFYTGDSFIVLNTIENKKDKKLSWDVHFWLGLETSTDEAGAAAILTVQLDDLLNGGPVQHREVQDHESQLFLSYFKNGIRYEQGGVGTGFKHVETNAQGETRLFQVKGKRNVRVRQVNLSVSSMNTGDCFILDAGSDIYVYVGSQAKRVEKLKAISAANQIRDQDHNGRARVQIVDDFSTDADKQHFFDVLGSGSADQVPDESTADEDSAFERTDAAAVSLYKVSDASGKLKVDIIGQKPLTQAMLDTRECFILDTGSGIFVWVGKGATQKEKTDAMAKAQEFLRTKKYPAWTQIHRIVEGSESAPFKQYFDTWRDAGMSHSRLIRSALGIGSDELLNDDEIDSVVTQLKKSGGRAFGFMPDHGQNVIETITQYVAKPGSDEIVVSTVPFDEKLPLLGFASYVLTYNYEANNGDTGSLTYVWHGVKASAAARKRAFEEGLVGSKDGLLVQTNQGHEPRHFYKIFKGKLLTSFTALPVTAQLFRIRGTVESDVHASEVAADSSSLASSDAFVLHSGKSHKIYIWNGLGASAFEKQAAVDRFSDYWDDVELEQVEEGAEPDEFWEELNGEGQYDRSLGDDGAPLLESRLFHCHLSSGGFLKVEEVAQYEQEDLDSDDIMLLDAGDEIYLWVGYGVSEEENGKLLDTAKLYFNLEPTARSFDTVSIIRVPQGKEPRVFKRMFPNWDDNYWQNQPSYEDMKQLVIDANNEV
For B3, the MAPPIT interaction score (CG15369) was 0.935 and the MAPPIT interaction score (CG32548) was 0.0886.

B4: Nep3 (protein)
chain: MTRYKQTEFTEDDSSSIGGIQLNEATGHTGMQIRYHTARATWNWRSRNKTEKWLLITTFVMAITIFTLLIVLFTDGGSSDATKHVLHVQPHQKDCPSGNELPCLNKHCIFASSEILKSIDVTVDPCDDFYGYSCNQWIKNNPIPEGKSTWGTFGKLEQMNQLIIRNVLEKPAKSFKSDAERKAKVYYESCLDADEHMEKLGAKPMNDLLLQIGGWNVTKSGYNVANWTMGHTLKILHNKYNFNCLFGWAIGEDDKNSSRHVIQIDQGGLTLPTADYYNNKTDNHRKVLNEYIEYMTKVCVLLGANESDARAQMIGVINFEKKLANITIPLEDRRNEEAMYHPMQLRQLSKLAPFLNWTDHFDNAMQMVGRRVTDDEVVVVYAPDFLKNLSDIILKMEQTEEGKITLNNYLVWQAVRTLTSCLSKPFRDAYKGVRKALMGSDGGEEIWRYCVSDTNNVVGFAVGAIFVRQAFHGESKPAAEQMIAEIREAFKMNLQNLTWVDKQTREKAIEKANQISDMIGFPDYILDPVELDKKYAELNITPNAYFENNIQVAIYNLKSNLKRLDQPVNKTNWGMTPQTVNAYYTPTKNQIVFPAGILQTPFFDINNPKSLNFGAMGVVMGHELTHAFDDQGREYDKFGNINRWWDSKSIERFNEKSECIARQYSGYKMNGRTLNGKQTLGENIADNGGLKAAYHAYQRTKSDRDVDILKLPGLNLTHSQLFFVSFAQVWCSSTTDETNLLQMEKDPHSPSQFRVIGTLSNMKEFAEVFQCKPGKRMNPTEKCEVW
B4 showed an MAPPIT interaction score (CG15347) of -1.12.

B5: RhoGAP68F (protein)
chain: MDAHSRFAPRLPGPAINPIVDNSDEPQPSLSDLHDFEPKLEFDDTELLAPSPLEKDVMVGDFVLAEDPELEPEEDVNPLEDDFEDQLREQSENFQTPRNKCDFLGTDKQGRHIFGIYASRFPEKSQLEGFVREIIKEIEPFVENDYILVYFHQGLKEDNKPSAQFLWNSYKELDRNFRKNLKTLYVVHPTWFIRVIWNFFSPFISDKFRKKLVYISSLDELRQALGLNKLKLPDNICDLDDKLNPSRKPSTPPPSSNINASRQQQHKMATTHQFGVPLKFIVMNSPCLNSIPPIVRKCVDSLSITGVIDTEGIFRRSGNHSEIMALKERVNRGEDVDLKSVNVHVIAGLLKSFLRDLAEPLLTFELYEDVTGFLDWPKEERSRNVTQLIREKLPEENYELFKYIVEFLVRVMDCEDLNKMTSSNLAIVFGPNFLWSRSTSTSLEEIAPINAFVDFVLQNHKDIYLIDVNQRTVSVD
B5 was tested, and the MAPPIT interaction score (CG15449) was 0.0825, the MAPPIT interaction score (CG5946) was 0.206 and the MAPPIT interaction score (PHDP) was 0.248. The MAPPIT interaction score (Prim2) was 3.38 (active).

B6: eEF5 (protein)
chain: MAELDDQFETTDSGASTTYPMQCSALRKNGFVMLKSRPCKIVEMSTSKTGKHGHAKVHMVGIDIFSNKKYEDICPSTHNMDVPNVKREDLQLIAISDDSFLTLMTESGDLREDLKVPEGELGEQLRLDFDSGKDLLCTVLKACGEECVIAIKTNTALDK
Work on B6 yielded an MAPPIT interaction score (CG15443) of 0.896, an MAPPIT interaction score (Gs1) of 0.522 and an MAPPIT interaction score (Mpp6) of -0.193.

B7: Spt6 (protein)
chain: MAEFLDSEAEESEEEEELDVNERKRLKKLKAAVSDSSEEEEDDEERLREELKDLIDDNPIEEDDGSGYDSDGVGSGKKRKKHEDDDLDDRLEDDDYDLIEENLGVKVERRKRFKRLRRIHDNESDGEEQHVDEGLVREQIAEQLFDENDESIGHRSERSHREADDYDDVDTESDADDFIVDDNGRPIAEKKKKRRPIFTDASLQEGQDIFGVDFDYDDFSKYEEDDYEDDSEGDEYDEDLGVGDDTRVKKKKALKKKVVKKTIFDIYEPSELKRGHFTDMDNEIRKTDIPERMQLREVPVTPVPEGSDELDLEAEWIYKYAFCKHTVSEQEKPESREKMRKPPTTVNKIKQTLEFIRNQQLEVPFIAFYRKEYVKPELNIDDLWKVYYYDGIWCQLNERKRKLKVLFEKMRQFQLDTLCADTDQPVPDDVRLILDSDFERLADVQSMEELKDVHMYFLLNYSHELPRMQAEQRRKAIQERREAKARRQAAAAENGDDAAEAIVVPEPEDDDDPELIDYQLKQASNSSPYAVFRKAGICGFAKHFGLTPEQYAENLRDNYQRNEITQESIGPTELAKQYLSPRFMTTDEVIHAAKYVVARQLAQEPLLRKTMREVYFDRARINIRPTKNGMVLIDENSPVYSMKYVAKKPVSDLFGDQFIKLMMAEEEKLLEITFLEEFEGNACANGTPGDYVEESKALYQLDQFAKHVQEWNKLRAECVQLALQKWVIPDLIKELRSTLHEEAQQFVLRSCTGKLYKWLKVAPYKPQLPPDFGYEEWSTLRGIRVLGLAYDPDHSVAAFCAVTTVEGDISDYLRLPNILKRKNSYNLEEKAQKLADLRKLSDFIKMKKPHIVVIGAESRDAQNIQADIKEILHELETSEQFPPIEVEIIDNELAKIYANSKKGESDFKEYPPLLKQAASLARKMQDPLVEYSQLCDADDEILCLRYHPLQERVPREQLLEQLSLQFINRTSEVGLDINLMVQNSRTINLLQYICGLGPRKGQALLKLLKQSNQRLENRTQLVTVCHLGPRVFINCSGFIKIDTSSLGDSTEAYVEVLDGSRVHPETYEWARKMAIDAMEYDDEETNPAGALEEILESPERLKDLDLDAFAVELERQGFGSKSITLYDIRNELSCLYKDYRTPYTKPSAEELFDMLTKETPDSFYVGKCVTAMVTGFTYRRPQGDQLDSANPVRLDSNESWQCPFCHKDDFPELSEVWNHFDANACPGQPSGVRVRLENGLPGFIHIKNLSDRQVRNPEERVRVSQMIHVRIIKIDIDRFSVECSSRTADLKDVNNEWRPRRDNYYDYVTEEQDNRKVSDAKARALKRKIYARRVIAHPSFFNKSYAEVVAMLAEADQGEVALRPSSKSKDHLTATWKVADDIFQHIDVREEGKENDFSLGRSLWIGTEEFEDLDEIIARHIMPMALAARELIQYKYYKPNMVTGDENERDVMEKLLREEKANDPKKIHYFFTASRAMPGKFLLSYLPKTKVRHEYVTVMPEGYRFRGQIFDTVNSLLRWFKEHWLDPTATPASASASNLTPLHLMRPPPTISSSSQTSLGPQAPYSVTGSVTGGTPRSGISSAVGGGGSSAYSITQSITGYGTSGSSAPGAGVSSSHYGSSSTPSFGAINTPYTPSGQTPFMTPYTPHASQTPRYGHNVPSPSSQSSSSQRHHYGSSSGTGSTPRYHDMGGGGGGGVGGGGGSNAYSMQPHHQQRAKENLDWQLANDAWARRRPQQHQSHQSYHAQQQHHHSQQQPHMGMSMNMGITMSLGRGTGGGGGGGYGSTPVNDYSTGGGHNRGMSSKASVRSTPRTNASPHSMNLGDATPLYDEN
B7 showed an MAPPIT interaction score (CG15514; pair source set: screen_1) of 2.16 and an MAPPIT interaction score (CG15514; pair source set: screen_2) of 1.63.

B8: aph-1 (protein)
chain: MTLPEFFGCTFIAFGPPFALFVFTIANDPVRIIILIAAAFFWLLSLLISSLWYALIPLKEFLAFGVVFSVCFQEAFRYIIYRILRSTEQGLHAVAEDTRVTDNKHILAYVSGLGFGIISGMFALVNVLADMSGPGTMGLKGGTELFFVTSAAQALSIILLHTFWSVIFFNAFDTNNYIHIGYVVFSHLFVSLITLLNANELYTTTLLINYLVTILTGVLAFRVAGGTSRSFRKFITCQ
Work on B8 yielded an MAPPIT interaction score (CG15347) of 3.73.
